Bioassay records as filed in PubChem BioAssay.
The list is not random: actives were taken first. Their share in the collection is about 1.8%.
PolyA inh: blocks polyadenylation in yeast reporter cells; AID 1875; 300,000 tested, 0.02% active; activity score, % at 12 µM; S. cerevisiae SKY197-pL101 polyadenylation reporter, beta-gal luminescence; efflux-impaired pdr1/pdr3 knockout yeast; score 100 = 6 SD above DMSO;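 active = lowest replicate activity score at least 50, where 100 means six control SD above control mean; inconclusive = lowest score under 50 but half or more replicates reach 50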;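 note: yeast exposed to compound for 9 h at 30 °C; higher score means more reporter readthrough which indicates perturbed polyadenylation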
NLRP3 yeast inh: NALP3 inhibition in yeast; Yeast reconstituted NLRP3/ASC/caspase-1, beta-gal luminescence, 24 h; inhibition, % at 10 µM; 330,000 tested, 0.39% active; AID 2825;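 active = inhibition of 50% or more; inactive = inhibition below 50%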
SUMO Mot1 rescue: blocks SUMOylation pathway, rescuing yeast Mot1-301 growth. S. cerevisiae Mot1-301 growth rescue, ATP luminescence, 38.5C; percent above DMSO median, 100 means doubled. growth rescue, % at 18.8 µM. 320,000 tested, 1% active. AID 2716;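 active = every valid replicate shows activation above 250% relative to neutral control wells; inactive = the rest, any valid replicate at or below 250%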
NALP1 inh: inhibitors of NALP1 inflammasome in yeast; S. cerevisiae NALP1/ASC/caspase-1 growth, X-gal OD620, 72 h; inhibition, % at 10 µM; 280,000 tested, 0.61% active; AID 2071; in the data active = inhibition mostly above about 24%, no sharp cut-off; inactive = mostly below about 32%
Mot1 SUMO dose: yeast SUMO pathway inhibition in dose response. growth activity, percent, % at 42 µM. shares compounds with SUMO Mot1 rescue. S. cerevisiae Mot1-301 galactose growth, ATP luminescence, 24 h; -100 = growth of slx-deleted rescue strain. 2,300 tested, under 10 active;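 active = Signal drops as the depositor expects, and the fitted half-maximal dose is no more than ten times the top valid tested dose; inconclusive = Poor fit, or a flat curve whose signal drops by 30% to 70%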;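 note: more negative values mean stronger growth rescue toward the control strain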
Large screens that a line does not name were inactive (follow-up assays come after a bar, where shown).

CS(=O)(=O)N1CCN(c2ccc(NC(=O)CSc3nnc(-c4ccco4)o3)cc2)CC1	none
CN(C)C(/C=C/Nc1cccc(Br)c1)=C(C#N)C#N	SUMO Mot1 rescue 433 | Mot1 SUMO dose inactive
CC(C)C(NC(=O)c1ccccc1)C(=O)NCC(c1ccccc1)N(C)C (stereo unspecified)	SUMO Mot1 rescue active | Mot1 SUMO dose inactive
CC(=O)C(C(c1ccccc1)c1c[nH]c2ccccc12)[N+](=O)[O-] (stereo unspecified)	SUMO Mot1 rescue 402 | Mot1 SUMO dose inactive
CCN(CC)C(=O)C1CCCN(c2ccc([N+](=O)[O-])cc2/C=N/NC(=O)c2cccc(Br)c2)C1 (stereo unspecified)	SUMO Mot1 rescue 648 | Mot1 SUMO dose inactive
COc1ccc(-c2nn(-c3ccccc3)cc2CNC(=O)c2cccc([N+](=O)[O-])c2)cc1	none
CCOC(=O)c1sc(NC(=O)CSc2n[nH]c(-c3ccc(Cl)cc3Cl)n2)c(C#N)c1C	SUMO Mot1 rescue 459 | Mot1 SUMO dose inactive
CCN(Cc1ccccc1)Cc1ccc(OCc2ccccc2)c(OC)c1	SUMO Mot1 rescue 365 | Mot1 SUMO dose inactive
CCOc1ccc(Br)cc1S(=O)(=O)N1CCCN(C)CC1	none
Cc1cc(C)n(-c2ccc(C(=O)C(C#N)c3nc4ccccc4n3C)cc2)n1 (stereo unspecified)	SUMO Mot1 rescue 775 | Mot1 SUMO dose inactive
N#C/C(=C/c1ccc(N2CCCCC2)o1)C(=O)Nc1ccc(Cl)cc1	SUMO Mot1 rescue 587 | Mot1 SUMO dose inactive
COC(=O)C1CCN(C(c2cc(OC)c(OC)c(OC)c2)c2sc3nc(C)nn3c2O)CC1 (stereo unspecified)	none (no result: NALP1 inh)
Cc1ccccc1NC(=O)c1ccc2c(c1)C(=O)N(CC(C)C)C2=O	none
O=c1[nH]c(=O)n(C2CCCO2)cc1Br (stereo unspecified)	SUMO Mot1 rescue 678 | Mot1 SUMO dose inactive
CCOc1ccccc1CN1CCNC(=O)C1CC(=O)NCCN1CCOC1=O (stereo unspecified)	SUMO Mot1 rescue 501 | Mot1 SUMO dose inactive
COc1cc(OC)cc(C(=O)N[C@H](C(=O)NCCc2c[nH]c3ccccc23)C(C)C)c1	none
COc1ccc(C2CC(c3cccs3)=NN2C(=O)c2ccccc2)cc1OC (stereo unspecified)	SUMO Mot1 rescue 424 | Mot1 SUMO dose inactive
COc1ccc2c(C(=O)CN3CC(C)OC(C)C3)c[nH]c2c1 (stereo unspecified)	SUMO Mot1 rescue 390 | Mot1 SUMO dose inactive
O=C(Cn1cnc2ccccc2c1=O)c1ccc2ccccc2c1	none
Cn1nnc(NC(=S)NC(=O)c2cccs2)n1	none
Cc1nn(C)cc1S(=O)(=O)N1CCN(Cc2ccc(F)cc2Cl)CC1	none
CC(C)NC(=O)NC(=O)COC(=O)CCCSc1nc2ccccc2s1	SUMO Mot1 rescue 505 | Mot1 SUMO dose inactive
CS(=O)(=O)N(CC(=O)N1CCN(c2ccccc2F)CC1)C1CCCCC1	SUMO Mot1 rescue 680 | Mot1 SUMO dose inactive
Cc1cc(C)n(-c2nc(-c3cccc(Cl)c3)cs2)n1	SUMO Mot1 rescue 434 | Mot1 SUMO dose inactive
Cc1c(NC(=O)c2ccc(N(C)S(C)(=O)=O)cc2)c(=O)n(-c2ccccc2)n1C	SUMO Mot1 rescue active (no result: PolyA inh) | Mot1 SUMO dose inactive
Cn1nnnc1Sc1ncnc2scc(-c3ccc(Br)cc3)c12	none (no result: PolyA inh, NALP1 inh)
CC(=O)Nc1ccc(C(=O)NCCCOC(C)C)cc1	SUMO Mot1 rescue 798 | Mot1 SUMO dose inactive
Nc1nnc(CC(=O)N2CCCCC2)s1	SUMO Mot1 rescue 396 | Mot1 SUMO dose inactive
COc1ccccc1NC(=O)CCc1nc(-c2ccccc2F)no1	none
C/C(CC(=O)NCc1ccco1)=N\NC(=O)Cc1ccc(-c2ccccc2)cc1	none
Cn1c(SCC(=O)Nc2ccc(N3CCOCC3)c(Cl)c2)nnc1-c1ccccc1	SUMO Mot1 rescue 692 (no result: NALP1 inh) | Mot1 SUMO dose inactive
COc1ccc(CNc2ccccc2SC)cc1OC	none
CCC(C)[C@H](NC(=O)OC(C)(C)C)C(=O)NCC1CCC(C(=O)N[C@@H](Cc2ccccc2)C(=O)O)CC1 (stereo partly specified)	SUMO Mot1 rescue 628 | Mot1 SUMO dose inactive
COc1ccccc1NC(=O)c1nn(C)cc1Br	SUMO Mot1 rescue 669 | Mot1 SUMO dose inactive
CCc1nc2ccc(C(=O)N3CCN(CC)CC3)cc2nc1CC	SUMO Mot1 rescue 967 | Mot1 SUMO dose inactive
CN1/C(=C\C(=O)CSc2cccc[n+]2[O-])C(C)(C)c2ccccc21	none
COc1ccccc1NC(=O)OC(C)c1ccc(Cl)cc1 (stereo unspecified)	none
CSc1nc2ccc(S(N)(=O)=O)cc2s1	none
CCCCNC(=O)c1cc(-c2ccc(OC)cc2)on1	none
O=C(CCc1ccccc1)N1CCN(c2ccccc2F)CC1	SUMO Mot1 rescue 793 | Mot1 SUMO dose inactive
C/C(=N\NC(=S)Nc1ccc(F)cc1)C1CC1	none
CSCCc1nc(SCC(=O)Nc2nnc(C)s2)[nH]c1C	SUMO Mot1 rescue active (no result: NALP1 inh) | Mot1 SUMO dose inactive
OCCNCCSc1ccc(Cl)cc1	none
CC(C)C(=O)Nc1ccc(-c2nc3ncccc3o2)cc1	none
CC1CCCC(C)N1/N=C/c1cc(Br)cc(Br)c1O (stereo unspecified)	SUMO Mot1 rescue 476 | Mot1 SUMO dose inactive
Fc1cccc(NC(=S)NCC(c2cccnc2)N2CCOCC2)c1 (stereo unspecified)	none
CC(C)c1nnc(NC(=O)CN2C(=O)c3ccccc3C2=O)s1	none
Cc1c(NC(=O)c2cc(-c3ccccc3O)on2)c(=O)n(-c2ccccc2)n1C	SUMO Mot1 rescue 441 (no result: NALP1 inh) | Mot1 SUMO dose inactive
COc1ccccc1/C=N/n1cnnc1	none
O=C(CCl)Nc1ccccc1Sc1ccccc1	none
[O-][n+]1c2ccccc2c2n1CCN=C2c1ccc(Cl)cc1	none (no result: NALP1 inh)
Cc1nn(-c2ccccc2)c(C)c1C(=O)OCC(N)=O	none (no result: SUMO Mot1 rescue)
CCN1CCc2c(sc(NC(=S)NC(=O)c3ccco3)c2C(N)=O)C1	none
CCOC(=O)CSc1cc(C)nc2ccc(OC)cc12	SUMO Mot1 rescue 476 | Mot1 SUMO dose inactive
CC(C)C(=O)Nc1cccc(-c2nc3ncccc3o2)c1	SUMO Mot1 rescue active | Mot1 SUMO dose inactive
O=C(CSCc1ccccc1)Nc1ccc(S(=O)(=O)Nc2ncccn2)cc1	none
COc1ccc(C(=O)N/C(=C\c2cc(OC)c(OC)cc2[N+](=O)[O-])C(=O)NCCO)cc1	SUMO Mot1 rescue 993 (no result: PolyA inh) | Mot1 SUMO dose inactive
CCOc1ccc(Br)cc1S(=O)(=O)N1CCC(C(N)=O)CC1	SUMO Mot1 rescue 438 | Mot1 SUMO dose inactive
COc1cc(Cl)c(C)cc1NC(=O)c1ccccc1-n1cnnn1	none (no result: PolyA inh, NALP1 inh)
